# Results as given in PubChem BioAssay (EPA / NIEHS).
# Activity calls are given as the source filed them. Rule for the calls: active = hit-call score of the fitted dose curve at least 0.9, where 1 is the maximum; inactive = score below 0.9.
# Read-out: Transforming growth factor beta 1 (TGFb1), TGFB1 (gene 7040)
# Assay: BSK_BE3C_TGFb1: BioMAP Diversity Plus: BE3C Assay for Transforming growth factor beta 1 (TGFb1) Biomarker Activity (AID 2283036)
# Conditions: primary human bronchial epithelial cells; actives raise or lower the signal
# Protocol: BSK_BE3C is a cell-based, multiplexed-readout assay that uses bronchial epithelial cell, a human lung primary cell, with measurements taken at 24 hours after chemical dosing in a 96-well plate.BSK_BE3C_TGFb1 is an assay component measured in the BSK_BE3C assay. It measures TGF-b1 antibody related to regulation of gene expression using ELISA technology.Data from the assay component BSK_BE3C_TGFb1 was analyzed into 1 assay endpoint. This assay endpoint, BSK_BE3C_TGFb1, was analyzed with bidirectional fitting relative to DMSO as the negative control and baseline of activity. Using a type of binding reporter, gain or loss-of-signal activity can be used to understand changes in the signaling as they relate to the gene TGFB1. Furthermore, this assay endpoint can be referred to as a primary readout, because this assay has produced multiple assay endpoints where this one serves a signaling function. To generalize the intended target to other relatable targets, this assay endpoint is annotated to the growth factor intended target family, where the subfamily is transforming growth factor beta.
# The levels of cell surface (or secreted, indicated by the prefix "s") biomarker endpoints were measured by ELISA. Overt cytotoxicity to cells in confluent adherent cultures (all systems other than the BT system) was assessed by measuring total protein levels using sulforhodamine B (SRB) staining in parallel cultures at the time of biomarker measurements, indicated as SRB endpoints. For proliferation assays for adherent cell types, individual cell types are cultured at sub-confluence and relative cell numbers quantified by SRB staining at time points optimized for each system (48 h: 3C and CASM3C systems; 72 h: BT and HDF3CGF systems; 96 h: SAg system). SRB was performed by staining cells with 0.1% SRB after fixation with 10% TCA and reading wells at 560 nm.Viability and proliferation of PBMC (T cells) was quantified by Alamar Blue reduction for the SAg and BT systems. For PBMC viability (referred to as PBMC Cytotoxicity within the assay endpoint names), cells were plated (75,000/well in a 96-well plate) and then chemical samples added for 1 h before addition of activators, SEB and TSST-1 (20 ng/mL final concentration each). Cells were incubated for 90 h. Then, Alamar Blue (20 uL/well) (Invitrogen, Cat DAL1100) was added for 6 h, and the plates were read with a fluorescence microplate reader at 546/580 nm (excitation/emission). For PBMC proliferation, cells were plated and activated as above but incubated for only 16 h prior to addition of Alamar Blue. Plates were read after 6 h.
row,Compound,outcome
1,CC=Cc1ccc(O)c(OC)c1,inactive
2,Cc1cccc([N+](=O)[O-])c1C,inactive
3,Oc1ccc2c(c1)OC[C@@H](N1CCC(O)(c3ccc(F)cc3)CC1)[C@H]2O,inactive
4,Cc1ccccc1Cl,inactive
5,COCCOCCOC,inactive
6,CNC(=O)[C@H]1O[C@@H](n2cnc3c(NCc4cc(Cl)ccc4OCc4cc(C)no4)ncnc32)[C@H](O)[C@@H]1N,inactive
7,NCCO,inactive
8,CCc1c(C(=O)NN2CCCCC2)nn(-c2ccc(Cl)cc2Cl)c1-c1ccc(Br)cc1,inactive
9,COCCOC[C@H](CC1(C(=O)NC2CCC(C(=O)O)CC2)CCCC1)C(=O)Oc1ccc2c(c1)CCC2 (stereo not given in full),inactive
10,CC(=O)OCCOCCOCCOC(C)=O,inactive
11,Cc1ccc(N(C)C)cc1,inactive
12,CC(C)(C)c1cc(O)c(C(C)(C)C)cc1O,inactive
13,Cc1ccc(Cl)cc1,inactive
14,CC(=O)Oc1ccccc1C(=O)O,inactive
15,O=[N+]([O-])C(CO)(CO)CO,inactive
16,CCCCCCCCCCO,inactive
17,CC1(C)NC(=O)NC1=O,inactive
18,O=c1c(O)c(-c2ccc(O)c(O)c2)oc2cc(O)cc(O)c12,inactive
19,CCCCCCCCCCCCCCCC,inactive
20,CC(C)c1ccc(C(=O)N=C(N)N)cc1S(C)(=O)=O,inactive

row,Compound,outcome
1,CC(CO)OC(C)CO (stereo not given) (tested in a mixture with another compound),inactive
2,NS(=O)(=O)c1cc2c(cc1Cl)NCNS2(=O)=O,inactive
3,CC1(C)CC(N=C=O)CC(C)(CN=C=O)C1 (stereo not given),inactive
4,Cc1cc(NC(=O)C(=O)O)cc(C)c1Oc1ccc(O)c2c1CCC2,inactive
5,Cc1cc(=O)[nH]c(=S)[nH]1,inactive
6,CCCCCCCCCCC,inactive
7,O=C(O)CCCCC(=O)O,inactive
8,CCCCCCCC=O,inactive
9,Cc1ccc2ncccc2c1,inactive
10,Nc1ccc(S(=O)(=O)c2ccc(N)cc2)cc1,inactive
11,COC(=O)c1ccc(O)cc1,inactive
12,COc1cc(C=O)ccc1O,inactive
13,CCCCCCCCCCCCCCCCCC(=O)O,inactive
14,COc1ccc(S(=O)(=O)N2C(=O)[C@@](c3ccccc3OC)(N3C[C@H](O)C[C@H]3C(=O)N(C)C)c3cc(Cl)ccc32)c(OC)c1,inactive
15,CCNc1cccc(C)c1,inactive
16,Cc1oc(-c2ccccc2)nc1CCOc1cccc2c1ccn2CCC(=O)O,inactive
17,Nc1ccc2c(c1)C(=O)c1ccccc1C2=O,inactive
18,CCCCc1ccc2c(n1)[C@@H](c1ccc(OC)cc1C[C@H](C)C(=O)O)[C@H](C(=O)O)[C@H]2c1ccc2c(c1)OCO2,inactive
19,Cc1nc(C)nc(N2C[C@@H](C)N(c3ccnc([C@@H](C)O)n3)[C@@H](C)C2)n1,inactive
20,O=C(OCCCCCOC(=O)c1ccccc1)c1ccccc1,inactive
